In PubChem BioAssay (Tox21):
Results filed as inconclusive are left out. Calls of active or inactive are those of the source. Unless noted, calls follow the shape of the dose curve; as a rule, active = well fitted curve in the direction sought with a large enough effect in the repeat runs; inconclusive = weak or mixed curves; inactive = no such curve, though single readings can be large; an effect the other way counts as inactive or inconclusive.

Experiments:
[1] = qHTS assay for small molecule agonists of the p53 signaling pathway (AID 651631; calls by dose curve; also: nearly all actives have a fitted effect of over 15% in size)
Outline: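 HCT-116 cells carrying a stable p53 response element–beta-lactamase reporter were plated, rested 5 h at 37 °C, then exposed to compound in DMSO for 16 h at 37 °C; reporter activity was read as FRET substrate fluorescence after 2 h at room temperature.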

[2] = qHTS assay for small molecules that induce genotoxicity in human embryonic kidney cells expressing luciferase-tagged ATAD5 (AID 651632); also: nearly all actives have a fitted effect of over 15% in size
Outline: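 Increased luciferase signal from ATAD5-tagged reporter cells indicates DNA-damage-driven ATAD5 induction. HEK293T cells are treated for 16 hr at 37C before detection with Amplite.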

[3] = qHTS assay for small molecule agonists of the p53 signaling pathway - cell viability (AID 651633; calls by dose curve; also: series mostly up to about 83 µM; nearly all actives have a fitted effect of over 30% in size)
Outline: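 p53RE-bla cells were treated with compound for 16 hours at 37 C. Cytotoxicity was then measured as CellTiter-Glo luminescence after 30 min at room temperature.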

[4] = qHTS assay for small molecules that induce genotoxicity in human embryonic kidney cells expressing luciferase-tagged ATAD5 - cell viability (AID 651634; calls by dose curve; also: nearly all actives have a fitted effect of over 25% in size; also: potency is read from the fitted curve at half-maximal effect)
Outline: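 Cytotoxicity counterscreen in HEK293T cells bearing an ATAD5-luciferase reporter: live-cell protease activity measured by CellTiter-Fluor fluorescence after 15.5 hr compound exposure.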

[5] = qHTS assay for small molecule disruptors of the mitochondrial membrane potential - cell viability (AID 720634; calls by dose curve;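 also: human HepG2 liver cancer cells; series mostly up to about 83 µM; nearly all actives have a fitted effect of over 20% in size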)
Outline: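 After overnight attachment at 37 C, HepG2 cells received compound or DMSO vehicle for 1 hr. Viability is then taken from ATP-driven luminescence following a 30 min room-temperature CellTiter-Glo step.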

[6] = qHTS assay for small molecule disruptors of the mitochondrial membrane potential (AID 720635)
Outline: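 HepG2 cells exposed to compound 1 hr at 37C, then Mito-MPS dye 30 min. Ratio read of aggregate (540/590 nm) versus monomer (490/535 nm) fluorescence.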

[7] = qHTS assay to test for compound auto fluorescence at 590 nm (red) in HepG2 cells (AID 720674)
Outline: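 HepG2 cells, 2,000 per well in MEM with 10% FBS, attached overnight at 37 C, then got 23 nL compound or DMSO. After 1 hr at 37 C, 5% CO2, red fluorescence was read at 540/590 nm against Rose Bengal sodium as reference.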

[8] = qHTS assay to test for compound auto fluorescence at 535 nm (green) in HepG2 cells (AID 720675)
[9] = qHTS assay to test for compound auto fluorescence at 460 nm (blue) in HEK293 cells (AID 720678)
Outline: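 Cells were seeded and left to adhere for 4-5 hr at 37C. Compounds were then pin-transferred. After an overnight incubation at 37C under 5% CO2, intrinsic fluorescence at 405/460 nm was measured and referenced to triamterene.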

[10] = qHTS assay to test for compound auto fluorescence at 590 nm (red) in HEK293 cells (AID 720679)
Outline: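 Each well held 2,000 HEK293 cells in medium containing 10% dialyzed FBS. Following 4-5 hr attachment at 37C, 23 nL test compound or DMSO was added; plates sat overnight, and red fluorescence (540/590nm) was recorded.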

[11] = qHTS assay to test for compound auto fluorescence at 535 nm (green) in HEK293 cells (AID 720680)
[12] = qHTS assay to test for compound auto fluorescence at 460 nm (blue) in HEK293 cell free culture (AID 720681)
Outline: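 Compounds were added to cell-free DMEM with 10% FBS and fluorescence read directly. The blue channel used 405 nm excitation and 460 nm emission, with triamterene as the reference fluorophore.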

[13] = qHTS assay to test for compound auto fluorescence at 535 nm (green) in HEK293 cell free culture (AID 720682)
Outline: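 Read-out: 485/535 nm fluorescence intensity, calibrated against fluorescein. Medium only (DMEM + 10% FBS, no cells); test compound or DMSO vehicle added by pintool before plate reading.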

[14] = qHTS assay to test for compound auto fluorescence at 590 nm (red) in HEK293 cell free culture (AID 720683)
Outline: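 Cell-free wells of DMEM with 10% FBS received compound, and intrinsic fluorescence was read at excitation/emission 540/590 nm. Values expressed as equivalence to Rose Bengal sodium.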

[15] = qHTS assay to test for compound auto fluorescence at 590 nm (red) in HepG2 cell free culture (AID 720684)
Outline: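 Compounds are added to culture medium (MEM, 10% FBS) lacking cells, then fluorescence is read at excitation 540 nm, emission 590 nm, with Rose Bengal sodium as the equivalency standard.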

[16] = qHTS assay to test for compound auto fluorescence at 460 nm (blue) in HepG2 cell free culture (AID 720685)
Outline: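 Compound (23 nL) or DMSO pinned into cell-free MEM with 10% FBS; blue fluorescence read at 405/460 nm excitation/emission, expressed as auto-fluorescence equivalency to triamterene.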

[17] = qHTS assay to test for compound auto fluorescence at 535 nm (green) in HepG2 cell free culture (AID 720686)
[18] = qHTS assay to test for compound auto fluorescence at 460 nm (blue) in HepG2 cells (AID 720687)
Outline: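 HepG2 cells in MEM with 10% FBS, attached overnight at 37 C, were exposed to compound or DMSO for 1 hr at 37 C, 5% CO2. Blue fluorescence was read at 405/460 nm, with triamterene as reference fluorophore.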

[19] = target: Glucocorticoid receptor (Homo sapiens) (UniProt P04150); test: qHTS assay to identify small molecule antagonists of the glucocorticoid receptor (GR) signaling pathway (AID 720692; active = well fitted inhibition curve with a large enough effect in the signal ratio in the repeat runs, not every such curve was filed as active; the % refers to the signal ratio)
Outline: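 Cells plated, rested 4 h at 37 C/5% CO2; compounds in DMSO pin-transferred; dexamethasone added to 5 nM final; 18 h at 37 C; B/G FRET substrate added, 2 h room temperature; fluorescence measured.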

[20] = target: Glucocorticoid receptor (Homo sapiens) (UniProt P04150); test: qHTS assay to identify small molecule agonists of the glucocorticoid receptor (GR) signaling pathway (AID 720691; active = well fitted activation curve with a large enough effect in the signal ratio in the repeat runs, not every such curve was filed as active; the % refers to the signal ratio)
Outline: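 Agonist mode in a HeLa line carrying a GRE-controlled beta-lactamase reporter. Compounds act for 18 h at 37 C before a 2 h room-temperature FRET substrate step and fluorescence reading.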
% is scaled to controls: 0 for no effect and ±100 for the full control effect.

Chain of Glucocorticoid receptor (Homo sapiens) (P04150 whole entry, looked up): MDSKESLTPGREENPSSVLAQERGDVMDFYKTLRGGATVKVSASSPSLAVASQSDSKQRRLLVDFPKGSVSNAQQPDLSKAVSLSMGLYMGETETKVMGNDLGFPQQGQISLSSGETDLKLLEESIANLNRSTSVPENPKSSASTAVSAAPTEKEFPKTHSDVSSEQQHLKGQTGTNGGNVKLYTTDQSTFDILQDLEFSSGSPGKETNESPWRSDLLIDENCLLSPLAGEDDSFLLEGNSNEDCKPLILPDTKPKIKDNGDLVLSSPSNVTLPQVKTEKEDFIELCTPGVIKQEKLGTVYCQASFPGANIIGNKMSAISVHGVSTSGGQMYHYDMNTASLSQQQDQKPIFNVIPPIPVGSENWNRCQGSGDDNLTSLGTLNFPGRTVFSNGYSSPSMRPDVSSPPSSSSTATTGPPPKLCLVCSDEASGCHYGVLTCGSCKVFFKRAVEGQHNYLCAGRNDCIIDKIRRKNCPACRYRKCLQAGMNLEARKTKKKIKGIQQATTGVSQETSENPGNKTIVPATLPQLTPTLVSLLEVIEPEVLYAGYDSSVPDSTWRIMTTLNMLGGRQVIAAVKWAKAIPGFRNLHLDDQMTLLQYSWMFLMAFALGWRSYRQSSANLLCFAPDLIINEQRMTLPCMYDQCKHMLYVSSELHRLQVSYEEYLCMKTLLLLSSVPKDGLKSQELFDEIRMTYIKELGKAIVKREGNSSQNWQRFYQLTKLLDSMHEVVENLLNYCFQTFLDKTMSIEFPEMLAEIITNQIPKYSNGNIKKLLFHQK

CCCCCCCCCCCCC
inactive: outcome [1] | outcome [2] | outcome [3] | Potency [4] | outcome [5] | Potency [6] | outcome [7] | outcome [8] | outcome [9] | outcome [10] | outcome [11] | outcome [12] | outcome [13] | outcome [14] | outcome [15] | outcome [16] | outcome [17] | outcome [18] | outcome [19]

O=C(Oc1ccccc1C(=O)O)c1ccccc1O
inactive: outcome [1] | outcome [2] | outcome [3] | Potency [4] | outcome [5] | Potency [6] | outcome [7] | outcome [8] | outcome [9] | outcome [10] | outcome [11] | outcome [12] | outcome [13] | outcome [14] | outcome [15] | outcome [16] | outcome [17] | outcome [18]

Nc1ccc(S(=O)(=O)Nc2ccccn2)cc1
inactive: outcome [1] | outcome [2] | outcome [3] | Potency [4] | outcome [5] | Potency [6] | fluorescence, relative to Rose Bengal [7] 0.667% [at 18.6 µM] | fluorescence, % of fluorescein control [8] -0.201% [at 18.6 µM] | fluorescence, % of triamterene [9] -0.296% [at 18.6 µM] | fluorescence, % of fluorescent control [10] 0.278% [at 18.6 µM] | fluorescence, % of fluorescein [11] 0.0233% [at 18.6 µM] | fluorescence, % of fluorescent control [12] -0.0806% [at 18.6 µM] | activity change [13] 0.0547% [at 18.6 µM] | fluorescence, % of fluorescent control [14] 0.101% [at 18.6 µM] | fluorescence, % of Rose Bengal [15] 0.012% [at 18.6 µM] | fluorescence, % of fluorescent control [16] -0.12% [at 18.6 µM] | fluorescence, % of fluorescein control [17] -0.0379% [at 18.6 µM] | fluorescence, % of fluorescent control [18] 0.149% [at 18.6 µM] | Potency [20] | outcome [19]

CCCC(C)CC (stereo unspecified)
inactive: outcome [1] | outcome [2] | outcome [3] | Potency [4] | outcome [5] | Potency [6] | outcome [7] | outcome [8] | outcome [9] | outcome [10] | outcome [11] | outcome [12] | outcome [13] | outcome [14] | outcome [15] | outcome [16] | outcome [17] | outcome [18]

COc1cc(C=O)ccc1OC(=O)C(C)C
inactive: outcome [1] | outcome [2] | outcome [3] | Potency [4] | outcome [5] | Potency [6] | outcome [7] | outcome [8] | outcome [9] | outcome [10] | outcome [11] | outcome [12] | outcome [13] | outcome [14] | outcome [15] | outcome [16] | outcome [17] | outcome [18] | outcome [19]

COc1cc2c3cc1Oc1cc(ccc1O)C[C@@H]1c4c(cc(OC)c(O)c4Oc4ccc(cc4)C[C@@H]3N(C)CC2)CC[N+]1(C)C
inactive: outcome [1] | outcome [2] | outcome [3] | Potency [4] | outcome [5] | Potency [6] | outcome [7] | outcome [8] | outcome [9] | outcome [10] | outcome [11] | outcome [12] | outcome [13] | outcome [14] | outcome [15] | outcome [16] | outcome [17] | outcome [18]

O=c1[nH]c(=O)c2ccccc2o1
inactive: outcome [1] | outcome [2] | outcome [3] | Potency [4] | outcome [5] | Potency [6] | outcome [7] | outcome [8] | outcome [9] | outcome [10] | outcome [11] | outcome [12] | outcome [13] | outcome [14] | outcome [15] | outcome [16] | outcome [17] | outcome [18]

CCCCCCCCCOCC1CO1 (stereo unspecified)
inactive: outcome [1] | outcome [2] | outcome [3] | Potency [4] | outcome [5] | Potency [6] | outcome [7] | outcome [8] | outcome [9] | outcome [10] | outcome [11] | outcome [12] | outcome [13] | outcome [14] | outcome [15] | outcome [16] | outcome [17] | outcome [18] | Potency [20] | outcome [19]

CCCCCCCCCCCCCCCCI
inactive: outcome [1] | outcome [2] | outcome [3] | Potency [4] | outcome [5] | Potency [6] | fluorescence, relative to Rose Bengal [7] 0.0421% [at 18.6 µM] | fluorescence, % of fluorescein control [8] -0.0199% [at 18.6 µM] | fluorescence, % of triamterene [9] 0.0613% [at 18.6 µM] | fluorescence, % of fluorescent control [10] 0.21% [at 18.6 µM] | fluorescence, % of fluorescein [11] 0.0243% [at 18.6 µM] | fluorescence, % of fluorescent control [12] -0.0222% [at 18.6 µM] | activity change [13] -0.0077% [at 18.6 µM] | fluorescence, % of fluorescent control [14] 0.0155% [at 18.6 µM] | fluorescence, % of Rose Bengal [15] -0.0349% [at 18.6 µM] | fluorescence, % of fluorescent control [16] -0.142% [at 18.6 µM] | fluorescence, % of fluorescein control [17] 0.0097% [at 18.6 µM] | fluorescence, % of fluorescent control [18] 0.151% [at 18.6 µM]

COc1cc([N+](=O)[O-])ccc1N
inactive: outcome [1] | outcome [2] | outcome [3] | outcome [5] | Potency [6] | outcome [7] | outcome [8] | outcome [9] | outcome [10] | outcome [11] | outcome [12] | outcome [13] | outcome [14] | outcome [15] | outcome [16] | outcome [17] | outcome [18] | Potency [20] | outcome [19]
active: Potency [4] 54.5 µM

CCOC(=O)CCc1ccccc1
inactive: outcome [1] | outcome [2] | outcome [3] | Potency [4] | outcome [5] | Potency [6] | outcome [7] | outcome [8] | outcome [9] | outcome [10] | outcome [11] | outcome [12] | outcome [13] | outcome [14] | outcome [15] | outcome [16] | outcome [17] | outcome [18]

O=C1CC[C@H](C(=O)N2CCCCC2)N1
inactive: outcome [1] | outcome [2] | outcome [3] | Potency [4] | outcome [5] | Potency [6] | outcome [7] | outcome [8] | outcome [9] | outcome [10] | outcome [11] | outcome [12] | outcome [13] | outcome [14] | outcome [15] | outcome [16] | outcome [17] | outcome [18] | Potency [20] | outcome [19]
